Inconclusive results are not listed. Activity calls are given as the source filed them. Unless noted, calls follow the shape of the dose curve; as a rule, active = well fitted curve in the direction sought with a large enough effect in the repeat runs; inconclusive = weak or mixed curves; inactive = no such curve, though single readings can be large; an effect the other way counts as inactive or inconclusive.
How the values were obtained:
[1] = A CellTox Green Cytotoxicity Assay to monitor cytotoxicity in HEK293 cells - 32 hour (AID 1224881); also: nearly all actives have a fitted effect of over 40% in size
Outline: (§1)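 HEK293 cells, 600/well, were preincubated 5 hours and then exposed to compounds at 37 C for up to 40 hours. A cell-impermeant cyanine dye staining dead-cell DNA was read by fluorescence at 0, 8, 16, 24, 32 and 40 h time points.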

[2] = A CellTox Green Cytotoxicity Assay to monitor cytotoxicity in HepG2 cells - 0 hour (AID 1224882); also: nearly all actives have a fitted effect of over 35% in size
Outline: (§2)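 HepG2 cells, 600/well, preincubated 5 h with CellTox Green dye, then exposed to Tox21 compounds in DMSO at 37 C for up to 40 h. Dead-cell DNA fluorescence read at the indicated time point.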

[3] = A CellTox Green Cytotoxicity Assay to monitor cytotoxicity in HepG2 cells - 32 hour (AID 1224883); also: nearly all actives have a fitted effect of over 50% in size
Outline: as §2

[4] = A CellTox Green Cytotoxicity Assay to monitor cytotoxicity in HEK293 cells - 8 hour (AID 1224884); also: nearly all actives have a fitted effect of over 35% in size
Outline: as §1

[5] = qHTS RealTime-Glo MT Cell Viability Assay in HepG2 cells - 16 hour (AID 1224885); also: nearly all actives have a fitted effect of over 50% in size
Outline: (§3)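 Compound treatment began 5 h after plating HepG2 cells (600/well) with NanoLuc luciferase and prosubstrate. Plates stayed at 37 C for 40 h; luminescence was captured at six time points, 0 h through 40 h.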

[6] = qHTS RealTime-Glo MT Cell Viability Assay in HEK293 cells - 8 hour (AID 1224887); also: top concentration of the series differs between compounds; nearly all actives have a fitted effect of over 50% in size
Outline: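 600 cells/well were plated with the nonlytic NanoLuc/prosubstrate reagent, pre-incubated 5 h, then given 23 nL of compound in DMSO. Incubation at 37 C for 40 h, with luminescence from viable-cell-reduced substrate read repeatedly from 0 h.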

[7] = A CellTox Green Cytotoxicity Assay to monitor cytotoxicity in HEK293 cells - 16 hour (AID 1224888); also: nearly all actives have a fitted effect of over 35% in size
Outline: as §1

[8] = qHTS RealTime-Glo MT Cell Viability Assay in HepG2 cells - 0 hour (AID 1224889); also: nearly all actives have a fitted effect of over 50% in size; also: potency is read from the fitted curve at half-maximal effect
Outline: as §3

[9] = A CellTox Green Cytotoxicity Assay to monitor cytotoxicity in HepG2 cells - 8 hour (AID 1224890); also: nearly all actives have a fitted effect of over 45% in size
Outline: as §2

[10] = qHTS assay to identify small molecule antagonists of the estrogen receptor alpha (ER-alpha) signaling pathway using the BG1 cell line in the presence of 0.1 nM 17-beta-estradiol - cell viability counter screen (AID 1259241); also: nearly all actives have a fitted effect of over 40% in size; also: potency is read from the fitted curve at half-maximal effect
Outline: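 Live-cell protease activity (CellTiter-Fluor fluorescence, 30 min) was read in the same wells after VM7Luc4E2 cells had been exposed to compounds with 0.1 nM 17beta-estradiol for 22 hr at 37C.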

[11] = qHTS assay to identify small molecule antagonists of the androgen receptor (AR) signaling pathway using the MDA cell line in the presence of 0.5 nM R1881 - cell viability counter screen (AID 1259242); also: nearly all actives have a fitted effect of over 45% in size
Outline: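 MDA-kb2 cells (MMTV-luciferase, AR/GR responsive) were treated with compounds plus 0.5 nM R1881 (final) for 16 hr at 37C, 0% CO2. Viability was then read in the same wells as live-cell protease fluorescence (CellTiter-Fluor, 30 min).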

[12] = qHTS assay to identify small molecule HDAC inhibitors (AID 1259364); also: top concentration of the series differs between compounds; nearly all actives have a fitted effect of over 45% in size
Outline: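 Wild-type HCT-116 cells, plated overnight at 37 C, exposed to compounds 2 hr at 37 C; luminogenic HDAC-Glo substrate then added 30 min at room temperature. Luminescence reports relative endogenous class I/II HDAC activity.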

[13] = qHTS assay to identify small molecule HDAC inhibitors - cell viability counter screen (AID 1259365)
Outline: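 HCT-116 (wild type), 1,500 cells/well, overnight 37C/5% CO2; compound in DMSO 2hr; CellTiter-Glo 30min RT; luminescence read.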

[14] = qHTS assay to identify small molecule agonists of the sonic hedgehog signaling (Shh) pathway - cell viability counter screen (AID 1259366); also: nearly all actives have a fitted effect of over 50% in size; also: potency is read from the fitted curve at half-maximal effect
Outline: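 CellTiter-Fluor fluorescence read-out, 1 hr at 37C, added after 23hr compound exposure. Cells: 3T3 Gli1-Luc, an NIH/3T3 clone with stably integrated Gli1-Luc reporter, plated 4hr before compound.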

[15] = qHTS assay to identify small molecule antagonists of the sonic hedgehog signaling (Shh) pathway - cell viability counter screen (AID 1259367); also: nearly all actives have a fitted effect of over 55% in size; also: potency is read from the fitted curve at half-maximal effect
Outline: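 Seed 3T3 Gli1-Luc cells at 2,000 per well; incubate 4 hr; add compound in DMSO, then conditioned medium; incubate at 37C with 5% CO2; add CellTiter-Fluor after 23 hr; read fluorescence 1 hr later.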

[16] = qHTS assay to identify small molecule agonists of the sonic hedgehog signaling (Shh) pathway (AID 1259368; calls by dose curve;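 also: NIH/3T3-derived 3T3Gli1-Luc cells carrying a stable Gli1-driven firefly luciferase reporter; series mostly up to about 92 µM; nearly all actives have a fitted effect of over 15% in size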)
Outline: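 NIH/3T3-derived 3T3Gli1-Luc cells with stably integrated Gli1-driven firefly luciferase, 2,000 cells/well, compounds added after 4 hr. Incubated 24 hr at 37C, 5% CO2; luminescence read after 30 min with luciferase reagent at room temperature.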

[17] = qHTS RealTime-Glo MT Cell Viability Assay in HEK293 cells - 24 hour (AID 1224886); also: nearly all actives have a fitted effect of over 50% in size; also: potency is read from the fitted curve at half-maximal effect; as to activity change, negative = cytotoxicity: top concentration of the series differs between compounds
Outline: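 Quantitative high-throughput screen of the Tox21 10K library in HEK293: cells and RealTime-Glo reagents plated together, compound added at 5 h, luminescence monitored through 40 h at 37 C.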

[18] = target: Androgen receptor (Homo sapiens) (UniProt P10275); assay: qHTS assay to identify small molecule antagonists of the androgen receptor (AR) signaling pathway using the MDA cell line in the presence of 0.5 nM R1881 (AID 1259243); also: nearly all actives have a fitted effect of over 50% in size; also: potency is read from the fitted curve at half-maximal effect
Chain of Androgen receptor (Homo sapiens) (P10275 whole entry, looked up): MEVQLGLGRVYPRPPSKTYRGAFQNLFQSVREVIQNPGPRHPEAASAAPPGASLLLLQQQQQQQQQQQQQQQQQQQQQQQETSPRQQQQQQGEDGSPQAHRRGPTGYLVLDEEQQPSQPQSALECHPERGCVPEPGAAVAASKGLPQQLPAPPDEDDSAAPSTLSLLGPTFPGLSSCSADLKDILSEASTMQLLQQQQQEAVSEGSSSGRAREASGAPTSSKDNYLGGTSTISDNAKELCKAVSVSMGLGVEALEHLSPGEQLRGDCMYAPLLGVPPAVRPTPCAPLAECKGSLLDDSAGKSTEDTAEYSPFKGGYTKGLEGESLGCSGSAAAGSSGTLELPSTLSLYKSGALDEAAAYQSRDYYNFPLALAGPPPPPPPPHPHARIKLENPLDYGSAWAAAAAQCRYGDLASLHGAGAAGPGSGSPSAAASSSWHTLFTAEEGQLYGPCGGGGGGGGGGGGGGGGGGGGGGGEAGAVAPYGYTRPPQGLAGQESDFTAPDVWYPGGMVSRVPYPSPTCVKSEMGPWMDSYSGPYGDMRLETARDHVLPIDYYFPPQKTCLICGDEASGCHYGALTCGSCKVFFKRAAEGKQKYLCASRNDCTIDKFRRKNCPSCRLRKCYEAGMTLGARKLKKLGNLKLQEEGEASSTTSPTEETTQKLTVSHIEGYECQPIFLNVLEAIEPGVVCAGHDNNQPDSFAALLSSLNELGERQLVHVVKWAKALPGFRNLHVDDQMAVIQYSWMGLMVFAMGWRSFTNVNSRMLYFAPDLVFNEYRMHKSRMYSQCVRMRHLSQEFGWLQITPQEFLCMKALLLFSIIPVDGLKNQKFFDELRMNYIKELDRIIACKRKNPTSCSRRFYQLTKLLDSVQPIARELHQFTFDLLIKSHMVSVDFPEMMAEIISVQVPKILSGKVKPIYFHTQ
Outline: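 MDA-kb2 cells (MMTV-luciferase, responsive to AR and GR) at 3,000/well, rested 5 h at 37C, 0% CO2, then given compounds plus 0.5 nM R1881 (final) for 16 hr. Luciferase read with ONE-Glo after 30 min at room temperature.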

[19] = target: Estrogen receptor (Homo sapiens) (UniProt P03372); assay: qHTS assay to identify small molecule antagonists of the estrogen receptor alpha (ER-alpha) signaling pathway using the BG1 cell line in the presence of 0.1 nM 17-beta-estradiol (AID 1259244); also: nearly all actives have a fitted effect of over 50% in size; also: potency is read from the fitted curve at half-maximal effect
Chain of Estrogen receptor (Homo sapiens) (P03372 whole entry, looked up): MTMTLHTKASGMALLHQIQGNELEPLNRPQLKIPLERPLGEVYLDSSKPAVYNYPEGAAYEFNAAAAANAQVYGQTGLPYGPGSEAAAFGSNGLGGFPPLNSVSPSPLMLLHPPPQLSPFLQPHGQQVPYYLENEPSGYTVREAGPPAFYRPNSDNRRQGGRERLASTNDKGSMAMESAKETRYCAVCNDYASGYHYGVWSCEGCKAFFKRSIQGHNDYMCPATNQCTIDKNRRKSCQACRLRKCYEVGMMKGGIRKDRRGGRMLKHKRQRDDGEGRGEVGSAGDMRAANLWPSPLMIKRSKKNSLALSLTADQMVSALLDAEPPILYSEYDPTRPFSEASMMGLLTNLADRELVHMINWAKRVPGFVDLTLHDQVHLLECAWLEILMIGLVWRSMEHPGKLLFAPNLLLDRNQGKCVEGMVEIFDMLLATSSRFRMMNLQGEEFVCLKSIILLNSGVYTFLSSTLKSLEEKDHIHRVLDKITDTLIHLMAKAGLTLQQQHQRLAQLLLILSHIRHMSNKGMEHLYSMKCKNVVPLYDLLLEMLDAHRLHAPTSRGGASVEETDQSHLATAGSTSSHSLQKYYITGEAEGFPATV
Outline: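 VM7Luc4E2 cells (endogenous full-length ER-alpha, 4×ERE-luciferase), kept 5 days in phenol red-free, charcoal-stripped FBS medium; 4,000 cells/well. Compounds added with 0.1 nM (final) 17beta-estradiol, 22 hr at 37C; luminescence read with ONE-Glo after 30 min.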

[20] = qHTS assay to identify small molecule phospholipidosis (PLD) inducers (AID 1259344; active = well fitted curve in the direction sought with a large enough effect; an effect the other way counts as inactive or inconclusive)
Outline: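 Quantitative HTS in HepG2: compound plus LipidTOX Red dye for 24 h, paraformaldehyde fixation with Hoechst 33342, widefield high-content imaging; amiodarone as positive and DMSO as negative control.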
% is scaled to controls: 0 for no effect and ±100 for the full control effect.

Nc1ccccc1S(=O)(=O)c1ccccc1
inactive: Potency [1] | Potency [2] | Potency [3] | Potency [4] | Potency [5] | Potency [6] | Potency [7] | Potency [8] | Potency [9] | Potency [10] | Potency [11] | Potency [12] | Potency [13] | Potency [14] | Potency [15] | outcome [16]

C=CC(=O)OCCOc1ccccc1
active: Potency [14] 68.5 µM
inactive: Potency [1] | Potency [2] | Potency [3] | Potency [4] | Potency [5] | Potency [17] | Potency [6] | Potency [8] | Potency [9] | Potency [10] | Potency [11] | Potency [12] | Potency [13] | Potency [15] | outcome [16]

O=C1OC(CN2CCOCC2)CN1/N=C/c1ccc([N+](=O)[O-])o1 (stereo not given)
inactive: Potency [1] | Potency [2] | Potency [3] | Potency [4] | Potency [5] | Potency [6] | Potency [7] | Potency [8] | Potency [9] | Potency [10] | Potency [11] | Potency [19] | Potency [20] | Potency [12] | Potency [13] | Potency [14] | Potency [15] | outcome [16]
active: Potency [18] 26.6 µM

CC(C)CC(=O)C1C(=O)c2ccccc2C1=O
active: Potency [18] 48.6 µM
inactive: Potency [1] | Potency [2] | Potency [3] | Potency [4] | Potency [5] | Potency [17] | Potency [8] | Potency [9] | Potency [11] | Potency [13] | Potency [14] | Potency [15] | outcome [16]

NS(=O)(=O)c1ccc(N2CCCCS2(=O)=O)cc1
inactive: Potency [1] | Potency [2] | Potency [3] | Potency [4] | Potency [5] | Potency [17] | Potency [6] | Potency [8] | Potency [9] | Potency [11] | Potency [18] | Potency [19] | Potency [12] | Potency [13] | Potency [14] | Potency [15] | outcome [16]

Cc1nn(C)c(Oc2ccccc2)c1/C=N/OCc1ccc(C(=O)OC(C)(C)C)cc1
active: Potency [17] 0.0049 µM | Potency [10] 0.0137 µM | Potency [18] 0.0273 µM | Potency [19] 0.0122 µM
inactive: Potency [1] | Potency [2] | Potency [3] | Potency [4] | Potency [5] | Potency [6] | Potency [8] | Potency [9] | Potency [12] | Potency [13] | Potency [14] | Potency [15] | outcome [16]

COc1cc(Cl)ccc1Oc1ccc(Cl)cc1Cl
inactive: Potency [1] | Potency [2] | Potency [3] | Potency [4] | Potency [5] | Potency [6] | Potency [7] | Potency [8] | Potency [9] | Potency [10] | Potency [11] | Potency [19] | Potency [12] | Potency [13] | Potency [14] | Potency [15] | outcome [16]

Cc1c(N)cccc1[N+](=O)[O-]
inactive: Potency [1] | Potency [2] | Potency [3] | Potency [4] | Potency [5] | Potency [6] | Potency [7] | Potency [8] | Potency [9] | Potency [10] | Potency [11] | Potency [19] | Potency [12] | Potency [13] | Potency [14] | Potency [15] | outcome [16]

CCOC(=O)C(=O)CCc1ccccc1
inactive: Potency [1] | Potency [2] | Potency [3] | Potency [4] | Potency [5] | Potency [17] | Potency [8] | Potency [9] | Potency [10] | Potency [11] | Potency [18] | Potency [12] | Potency [13] | Potency [14] | Potency [15] | outcome [16]

CCCCO
inactive: Potency [1] | Potency [2] | Potency [3] | Potency [4] | Potency [5] | Potency [17] | Potency [7] | Potency [8] | Potency [9] | Potency [10] | Potency [11] | Potency [20] | Potency [12] | Potency [13] | Potency [14] | Potency [15] | outcome [16]

C[C@@H]1C[C@H]2[C@@H]3CCC4=CC(=O)C=C[C@]4(C)[C@@]3(F)[C@@H](O)C[C@]2(C)[C@@]1(O)C(=O)COC(=O)c1ccncc1
active: Potency [8] 1.07 µM
inactive: Potency [1] | Potency [2] | Potency [3] | Potency [4] | Potency [5] | Potency [17] | Potency [6] | Potency [9] | Potency [10] | Potency [11] | Potency [19] | Potency [12] | Potency [13] | Potency [14] | Potency [15] | outcome [16]

CCc1cc(C2=C(C(=O)O)N(c3ccccc3C(F)(F)F)S(=O)(=O)c3ccccc32)cc2c1OCO2
inactive: Potency [1] | Potency [2] | Potency [3] | Potency [4] | Potency [5] | Potency [17] | Potency [7] | Potency [10] | Potency [11] | Potency [12] | Potency [13] | outcome [16]
active: Potency [8] 24.3 µM | Potency [14] 12.1 µM | Potency [15] 12.1 µM

Cn1c(=O)cc(Oc2ccc(F)cc2F)c2cnc(NCC(C)(C)O)nc21
inactive: Potency [1] | Potency [2] | Potency [3] | Potency [4] | Potency [5] | Potency [6] | Potency [7] | Potency [8] | Potency [11] | Potency [12] | Potency [13] | Potency [14] | outcome [16]

CCCCNc1ccc(C(=O)OCCOCCOCCOCCOCCOCCOCCOCCOCCOC)cc1
active: Potency [19] 8.41 µM
inactive: Potency [1] | Potency [2] | Potency [3] | Potency [4] | Potency [5] | Potency [6] | Potency [7] | Potency [8] | Potency [9] | Potency [10] | Potency [11] | Potency [20] | Potency [12] | Potency [13] | Potency [14] | outcome [16]

NC(N)=NCCC[C@H](N)C(=O)O
inactive: cytotoxicity increase [1] -21.7% [at 6.97 µM] | cytotoxicity [2] 1.18% [at 6.97 µM] | cytotoxicity increase [3] -4.17% [at 6.97 µM] | cytotoxicity increase [4] -18% [at 6.97 µM] | activity change, negative = cytotoxic [5] 0.73% [at 6.97 µM] | activity change, negative = cytotoxicity [6] 6.66% [at 6.97 µM] | activity change [7] -19.2% [at 6.97 µM, hits give high values] | cytotoxicity increase [9] -1.13% [at 6.97 µM] | activity change, negative = cytotoxicity [10] 2.44% [at 8.39 µM] | viability change, negative = cytotoxic [11] 3.68% [at 8.39 µM] | activity change, negative = inhibition [19] 4.47% [at 8.39 µM] | PLD induction [20] -2.12% [at 7.66 µM] | activity change, negative = inhibition [12] 1.7% [at 8.39 µM] | activity change, negative = cytotoxicity [13] 4.6% [at 8.39 µM] | viability change, negative = cytotoxic [14] -3.86% [at 8.39 µM] | viability change, negative = cytotoxic [15] 1.21% [at 8.39 µM] | activity change [16] -0.124% [at 8.39 µM]

— PubChem BioAssay (Tox21)
